Among the data in PubChem BioAssay AID932 (The Scripps Research Institute Molecular Screening Center, 2007) are activation (% of control) values, retold here.

Out of some 200,000 compounds screened, about 5,100 (2.5%) were called active. The sample holds actives, similar compounds and a random draw of the others, so the mix is not that of the screen. A number with no mark means an inactive call.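 Rule for the calls: active = activation above the screen-wide mean activation plus 3 SD (cut at about 130% in these data); inactive = the rest.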

A short description of the assay: potentiators of IFN-gamma driven STAT1 reporter – cell-based, HTS, luciferase reporter, primary screen (AID 932).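 Note: raw ratio to IFN-gamma control signal so 100% means no change and 0% no light.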 Particulars: NIH 3T3 STAT1-luciferase reporter, luminescence, at 5.5 µM, stronger effect = higher value, 100% = IFN-gamma alone, no compound. (A reporter such as luciferase makes a cellular process visible.)
On to `CN1CCN(C(=O)COc2ccc(C(C)(C)C)cc2Br)CC1`, for which the activation (% of control) was 97%.
For `CCOC(=O)C1CN(C)CCC1=O` (stereo not given) the value was 96.3%; for `CC(C)(C)c1ccc(OC(=O)N2CCCCC2)cc1`, 146% (active).
In the case of `Cc1ccccc1N1C(=O)NC(=O)/C(=C\c2cc(C)n(C)c2C)C1=O` it was 92.7%; in that of `O=C(Nc1cccc(OC(=O)N2CCCCC2)c1)N1CCOCC1`, 101%.
